# About 83,000 compounds went through this panel and 20% of them were active in at least one assay; those are over-represented in the sample as a whole.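 Cell lines were cultured in 96-well plates, exposed to a single compound concentration, and assessed for percent growth 48 hours later.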 Calls of active or inactive are those of the source. The calls were made as follows: active = growth percent below 10; inactive = the rest.
# Tested on: HL-60(TB) leukemia
# Experiment: NCI-60 one-dose screen, 48 h (100 = growth as untreated, 0 = no growth, -100 = all killed)
# Settings: 10 µM unless noted
row,Compound,growth
1,Cc1ccc(N=Nc2c(N)nc(N)[nH]c2=O)cc1C,97.3% (inactive)
2,O=C(NC1CC1)c1cc2n(n1)CC(c1ccccc1)N2 (centres undefined),107% (inactive)
3,COc1cc(N2CCC(N3CCN(C)CC3)CC2)ccc1Nc1ncnc(Nc2ccccc2S(=O)(=O)C(C)C)n1,102% (inactive)
4,CCOc1cc(N)ccc1C(=O)NCCCN(CC)CC,70.2% (inactive)
5,COc1ccc(NC(=O)/C=C(C)/C=C/C=C(C)/C=C/C2=C(C)CCCC2(C)C)cc1,5.62% (active)
6,COc1ccc(Cl)cc1Nc1nc(C(F)(F)F)ccc1C(=O)N/N=C/c1ccc([N+](=O)[O-])cc1,-10.8% (active)
7,OCCNc1nc(NCCO)nc(Nc2ccc(C3=NN(c4cc(Cl)cc(Cl)c4)C(c4ccc(C(F)(F)F)cc4)C3)cc2)n1 (centres undefined),16.7% (inactive)
8,C/C=C(/C)n1cnc2c(Nc3ccccn3)nc(Cl)nc21,107% (inactive)
9,CC(C)(C)OC(=O)NCCc1ccc(N=C=S)cc1,19.8% (inactive)
10,O=C(CN1CCN(c2cc3c(cc2F)c(=O)c(C(=O)N/N=C/c2ccccc2)cn3C2CC2)CC1)N/N=C\c1ccccc1,51.1% (inactive)
11,CN(C)c1ccc(-c2nc3ncc(Br)cc3o2)cc1,85.8% (inactive)
12,COC(=O)[C@]12CC[C@@H](C)[C@H](C)[C@@H]1C1=CC[C@@H]3[C@@]4(C)C(C=O)=C[C@@](C)(COS(C)(=O)=O)C4=CC[C@@]3(C)[C@]1(C)CC2,-34.8% (active)
13,CCC(C)(C)c1ccc(Nc2ccc(Nc3ccc(C(C)(C)CC)cc3)cc2)cc1,47.5% (inactive)
14,O=C(O)c1ccc(Nc2ncc3c(n2)-c2ccc(Cl)cc2C(c2c(F)cccc2F)=NC3)cc1,22.6% (inactive)
15,COc1cc(/C=C2\CN(S(=O)(=O)c3ccc(C)cc3)C/C(=C\c3cc(CN4CCCCC4)c(O)c(OC)c3)C2=O)cc(CN2CCCCC2)c1O,-37.2% (active)
16,O=C1NC(=O)C(c2ccccc2)(c2ccccc2)N1Cc1cn(-c2c3ccccc3nc3ccccc23)nn1,73.3% (inactive)
17,O=[N+]([O-])c1ccc(NC(c2ccccc2)c2ccc3cccnc3c2O)cc1 (centres undefined),-9.64% (active)
18,COc1cc2nccc(Oc3ccc(NC(=O)Nc4cc(C)on4)c(Cl)c3)c2cc1OC,9.48% (active)
19,CCCCN(CC)CCCCCCCCCCN1CCCc2cc(OC)ccc21,-54% (active)
20,O=CN1N=C(c2ccc(Cl)cc2)CC1c1cccc(Nc2ccnc3cc(C(F)(F)F)ccc23)c1 (centres undefined),31.6% (inactive)
21,Clc1ccc2c(c1)C[C@H]1C[C@@H](c3cccs3)N2O1,107% (inactive)
22,COc1ccc(-c2nsc3c2NC(=O)CC3c2ccc3c(c2)OCO3)cc1 (centres undefined),-22.3% (active)
23,Cn1cnc([N+](=O)[O-])c1N1c2ccncc2Sc2ccncc21,87.5% (inactive)
24,N#C/C(=C\c1ccc(-c2ccc(F)cc2)o1)c1nc(-c2ccco2)cs1,98% (inactive)

# From PubChem BioAssay (NCI)
